# In the library only some 0.41% were active in any assay of this set; here they are far more common.
# GLA inh pH 4.5: inhibitors of human alpha-galactosidase A at pH 4.5; P06280; purified enzyme, 4-MU-alpha-Gal fluorescence, pH 4.5; activity change, negative = inhibition, % at 105 µM; 230,000 tested, under 10 active; AID 1467
# Target sequence (P06280 whole entry, looked up): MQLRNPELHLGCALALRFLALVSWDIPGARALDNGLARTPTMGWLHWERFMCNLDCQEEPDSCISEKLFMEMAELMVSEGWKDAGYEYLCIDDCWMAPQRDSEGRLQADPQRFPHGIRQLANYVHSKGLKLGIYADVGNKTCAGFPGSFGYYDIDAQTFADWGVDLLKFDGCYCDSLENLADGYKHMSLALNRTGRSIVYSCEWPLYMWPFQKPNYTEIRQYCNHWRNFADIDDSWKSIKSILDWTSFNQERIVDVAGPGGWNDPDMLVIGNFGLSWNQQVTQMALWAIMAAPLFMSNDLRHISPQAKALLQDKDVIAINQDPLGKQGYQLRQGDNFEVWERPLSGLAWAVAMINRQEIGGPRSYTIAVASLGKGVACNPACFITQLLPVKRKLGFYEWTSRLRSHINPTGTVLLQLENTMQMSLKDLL
# GLA spleen mod: inhibitors or activators of human alpha-galactosidase in spleen homogenate. actives 0.008% (n = 240,000). human spleen homogenate, 4MU-alpha-Gal fluorescence, 40 min. AID 2107. Potency, µM (series often up to 80 µM), hits mostly inhibitors
#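 Fluorogenic readout (Ex 365/Em 440 nm) of 4-methylumbelliferone released from 1 mM 4-MU-alpha-galactoside by spleen homogenate, 40 min at 37C, pH 5.0. Data normalized to no-enzyme and enzyme controls; Hill-equation AC50 from compound titrations.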
# aGlu spleen mod: lysosomal alpha-glucosidase (human) modulation; P10253; human spleen homogenate, 4-MU-alpha-glucoside fluorescence; Potency, µM (series often up to 79.9 µM), hits mostly inhibitors; actives 0.006% (n = 240,000)
#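 AC50 values come from Hill-equation fits of concentration-response data, normalized to no-enzyme and full-activity controls. Enzyme source: 1 ug human spleen homogenate; 1 mM fluorogenic 4-MU glucoside, pH 5.0 citrate buffer, 37 C, 40 min.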
# GAA glycogen: inhibitors or activators of human alpha-glucosidase glycogen cleavage; Potency, µM (doses to about 76.4 µM), hits mostly inhibitors; actives 0.38% (n = 300,000); AID 2100; recombinant GAA, glycogen substrate, Amplex Red glucose oxidase fluorescence; P10253;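 also: the screen sought inhibitors and activators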
#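 Recombinant enzyme (4 nM final) with compounds titrated up to 77 uM and bovine liver glycogen (30 ug) in citrate pH 5.0, 0.01% Tween-20, 37 C 40 min. Released glucose detected by Amplex Red/glucose oxidase (Ex 573/Em 610); AC50 from Hill fits.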
# GAA inhib: alpha-glucosidase (human) inhibition; P10253; purified human GAA, 4-MU-alpha-glucoside fluorescence; Potency, µM (titrated, usually from 76.9 µM), most hits filed as inhibitors; actives 0.005% (n = 200,000); AID 1466
#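 Fluorescence at Ex 365/Em 440 nm from 4-methylumbelliferone reported enzyme activity after 20 min at room temperature. Reactions used 4 nM enzyme and 400 uM substrate at pH 5.0; curves fitted with the Hill equation.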
# N370S GC: inhibitors or activators of N370S glucocerebrosidase for Gaucher disease. P04062. N370S GC spleen homogenate, 4MU-glucoside fluorescence. Potency, µM (top dose mostly 59.4 µM), usual class: inhibitors. actives 0.092% (n = 330,000)
# Hits are given with their value; 0 = inactive; ? = inconclusive; - = no result given; [ ] = remark or other dose. Calls follow the shape of the dose curve; as a rule, active = well fitted curve in the direction sought with a large enough effect; inconclusive = small, poorly fitted or top-dose-only effect, or another doubt; inactive = no such curve, though single readings can be large; an effect the other way counts as inactive or inconclusive.
SMILES,GLA inh pH 4.5,GLA spleen mod,aGlu spleen mod,GAA glycogen,GAA inhib,N370S GC
CCc1ccc2nc3n[nH]c(N)c3cc2c1,0,0,0,17.8µM,0,0
Nc1ccccc1Nc1ccccc1,0,0,0,?,0,0
Oc1ccc(/C=N/Nc2nc(-c3cccnc3)nc3ccccc23)c(O)c1,0,0,0,?,-,0
COc1ccc(C(=O)Nc2sc3c(c2C(N)=O)CCCC3)cc1OC,-,0,0,-,-,0
NC(C(=O)O)c1ccc(P(=O)(O)O)cc1 (stereo unspecified),-,0,0,-,-,0
Cn1c(=O)c2[nH]c(Nc3ccccc3)nc2n(C)c1=O,0,0,0,7.08µM,0,0
O=P1(O)OP(=O)(O)OP(=O)(O)O1.[Al],-,0,0,-,-,0
CCS(=O)(=O)CCSc1nc2ccccc2o1,0,0,0,0,0,0
CC[C@H](C)[C@H](NC(=O)CNC(=O)[C@H](C)NC(=O)[C@H](C)N)C(=O)NCC(=O)N[C@H](C(=O)N[C@@H](CC(C)C)C(=O)N[C@H](C(=O)N[C@H](C(=O)O)C(C)C)[C@@H](C)O)[C@@H](C)CC,-,0,0,-,-,0
Cc1ccc(N/C=C/C(=O)c2ccco2)c(O)c1,0,0,0,8.91µM,-,0
CC(C)CNC(=O)NC1(C(F)(F)F)Oc2ccccc2O1,0,0,0,0,0,0
CCOc1cc(/C=C2\SC(=O)N=C2N)ccc1O,0,0,0,0,0,0
C[C@H]1Cc2c(COc3ccccc3)nc3c(c2CO1)CN(C(=O)c1ccco1)CC3,0,0[17.5 µM],0[17.4 µM],-,-,0[12.8 µM]
COc1cc2c(cc1OC)C1N(CC2)C(=O)CCC12C(=O)CCCC2=O (stereo unspecified),0,0,0,-,-,?
O=C1CCCC/C1=C\Nc1ccc(O)cc1,0,0,0,8.84µM,0,?
Cc1ccc(Nc2c(N)c(=O)oc3ccccc23)cc1,0,0,0,20µM,0,0
CC1(C)CN(c2ccccc2)N(C(=O)c2ccc(C#N)cc2)C1=O,0,0,0,20µM,0,0
Cc1ccc2[nH]c(=O)c(-c3nc4ccccn4c3NCc3ccco3)cc2c1,0,0,0,32µM,0,0
O=C(O)C1NCCN(C(=O)c2ccc3c(ccc4ccccc43)c2)C1C(=O)O (stereo unspecified),-,0,0,-,-,0
CCCCCCCCCCCCC/C=C/C(O)C(COP(=O)(O)OCCN)NC(=O)CCCCCCCCCCCCCCCCC (stereo unspecified),-,0,0,-,-,0
CCc1ccc(O)c(N=Cc2cccc(C)c2O)c1,0,0,0,15.7µM,0,0
CC1CCC(C(C)C)C(P(=O)(c2ccccc2)c2ccccc2)C1 (stereo unspecified),-,0,0,-,-,0
CC(Cc1ccc(O)c(O)c1)C(C)Cc1ccc(O)c(O)c1 (stereo unspecified),0,0,0,-,-,0
COCc1cc(C)nc(SCC(=O)c2ccc(O)c(O)c2)c1C#N,0,0,0,14µM,0,0
O=C1OCC(CO)(CO)N=C1NNc1ccccc1Cl,0,0,0,28.2µM,0,0
SMILES,GLA inh pH 4.5,GLA spleen mod,aGlu spleen mod,GAA glycogen,GAA inhib,N370S GC
c1csc(-c2nc3ccccn3c2Nc2ccc3c(c2)OCCO3)c1,-,-,-,13µM,-,-
COc1ccccc1NC(=O)CN(c1cc(C)cc(C)c1)S(=O)(=O)c1c(C)[nH]c(=O)[nH]c1=O,-,-,-,0,-,-
CSCC[C@H](NC(=O)[C@H](Cc1ccccc1)NC(=O)[C@H](Cc1cnc[nH]1)NC(=O)CNC(=O)[C@@H](NC(=O)[C@H](C)NC(=O)[C@H](Cc1c[nH]c2ccccc12)NC(=O)[C@H](CCC(N)=O)NC(=O)[C@@H]1CCCN1C(=O)[C@@H](NC(=O)[C@@H]1CCC(=O)N1)C(C)C)C(C)C)C(N)=O,-,0,0,-,-,0
COc1cc(C)c(N)cc1C(C)C,0,0,0,14µM,0,0
Nc1ccc(Nc2ccccc2)c(Cl)c1,0,0,0,35µM,0,0
CCN(CC)c1ccc(NC(=S)NC(=O)c2ccco2)cc1,0,0,0,11µM,0,0

# Assay outcomes as filed in PubChem BioAssay.
